# From PubChem BioAssay (NCATS)
# Results filed as inconclusive are left out. A number with no mark means an inactive call. Activity calls are given as the source filed them. Calls follow the shape of the dose curve; as a rule, active = well fitted inhibition curve with a large enough effect; inconclusive = small, poorly fitted or top-dose-only effect, or effect the other way; inactive = flat fitted curve, though single readings scatter.
# Experiment: Quantitative high throughput screen for delayed death inhibitors of the malarial parasite plastid, 48 hour incubation (AID 488752); also: nearly all actives have a fitted effect of over 65% in size
# Conditions: Plasmodium falciparum growth; series mostly up to 28.7 µM; activity change, negative = inhibition: at the top concentration
# From the text: NIH Molecular Libraries Probe Production Network [MLPCN]
# NIH Chemical Genomics Center [NCGC]
# Assay Provider: David Fidock and Eric Ekland, Columbia University
# The goal of this screen is to discover new antimalarial compounds that act by inhibiting the development of the apicoplast in the malarial parasite Plasmodium falciparum. The biochemical processes that make this organelle essential for erythrocytic stage parasites are not well understood. However, antibiotics, such as azithromycin and tetracycline, which target the apicoplast translational machinery, have a potent antimalarial effect.
# We have developed a cell-based assay that measures parasite growth based on the expression of an integrated copy of a firefly luciferase reporter. To detect small molecules that cause this 'delayed death' phenotype, erythrocytes infected with the luciferase-expressing parasites were incubated with compounds for either one or two generations, corresponding to 48 and 96 hours, respectively. Compounds that inhibit parasite growth in the second generation, but not the first, should be enriched in antimalarials that target the apicoplast. Growth inhibition is detected by a decrease in luciferase activity
# Four microliters of culture medium (RPMI 1640 with 0.5% w/v Albumax (GIBCO), 24 mM sodium bicarbonate and 10 ug/mL gentamycin) were dispensed by a Multi-drop Combi into white solid 1536-well plates (Grenier) and 23 nL compound was added by a pin tool. Four microliters of infected erythrocytes (2% hematocrit, 0.1% parasitemia final concentration) in culture medium were dispensed and the plates incubated for 48 hours at 37 C in 5% CO2. Two microliters of luciferase detection reagent was added and luminescence was detected by a ViewLux (PerkinElmer) reader
# % is scaled to controls: 0 for no effect and ±100 for the full control effect; potency is read from the fitted curve at half-maximal effect.
Compound,"activity change, negative = inhibition [%]",Potency
CC(=O)OCC(=O)[C@@]1(O)CC[C@H]2[C@@H]3CCC4=CC(=O)CC[C@]4(C)[C@H]3C(=O)C[C@@]21C,-0.727,
CCN(CC)CCCC(C)Nc1c2ccc(Cl)cc2nc2ccc(OC)cc12 (stereo not drawn),,0.037 µM (active)
CC(C)(C(=O)O)c1ccc(C(O)CCCN2CCC(C(O)(c3ccccc3)c3ccccc3)CC2)cc1 (stereo not drawn),-1.3,
CC(C)(C)c1onc(OCP(=O)(O)O)c1CC(N)C(=O)O (stereo not drawn),5.45,
CCCCCCCCCCCCCCCC(=O)NCCO,-1.4,
Cc1cc(N)c2ccccc2[n+]1CCCCCCCCCC[n+]1c(C)cc(N)c2ccccc21,,0.37 µM (active)
CCN(CC)CCNC(=O)c1cc(Cl)c(N)cc1OC,8.38,
CN(C)CC[C@@H](c1ccc(Cl)cc1)c1ccccn1,5.57,
CC(C)C(=O)c1c(C(C)C)nn2ccccc12,6.78,
CCCn1cnc2c1c(=O)n(CCCCC(C)=O)c(=O)n2C,17.1,
C=Cc1c(C)c2cc3[nH]c(cc4nc(cc5nc(cc1[nH]2)C(C)=C5CCC(=O)O)C(CCC(=O)O)=C4C)c(C)c3C=C,-15.5,
Nc1cc(=O)[nH]c(N)n1,-2.54,
CC1=C(CC(=O)O)c2cc(F)ccc2/C1=C\c1ccc(S(C)(=O)=O)cc1,-19.4,
C[C@H]1O[C@@H](n2cc(F)c(=O)[nH]c2=O)[C@H](O)[C@@H]1O,11.4,
CN1CCN(C2Cc3ccccc3Sc3ccc(Cl)cc32)CC1 (stereo not drawn),-15.6,
CC(C)NC[C@H](O)c1ccc(O)c(O)c1,,inactive
CNC(=O)Oc1ccc2c(c1)[C@]1(C)CCN(C)[C@@H]1N2C,-24.8,

Compound,"activity change, negative = inhibition [%]",Potency
CNCC(O)c1ccc(O)c(O)c1 (stereo not drawn),8.15,
C[C@](N)(Cc1ccc(O)cc1)C(=O)O,1.4,
NC(N)=NCCC[C@H](N)C(=O)O,7.61,
CNCCCC1c2ccccc2C=Cc2ccccc21,,14.7 µM (active)
NC1CCN(c2cccc(Cl)n2)CC1,0.651,
OCCN1CCN(CCCN2c3ccccc3Sc3ccc(Cl)cc32)CC1,,10.4 µM (active)
N=c1c[n+](N2CCOCC2)[n-]o1,3.87,
COc1ccc(Cl)cc1C(=O)NCCc1ccc(S(=O)(=O)NC(=O)NC2CCCCC2)cc1,0.198,
CN(C)CCOC(C)(c1ccccc1)c1ccccn1 (stereo not drawn),8.05,
CC(CN1c2ccccc2Sc2ccccc21)N(C)C (stereo not drawn),-25.8,
CCN(CC)CCOC(=O)C1(C2CCCCC2)CCCCC1,-2.56,
CC[C@H]1CN2CCc3cc(OC)c(OC)cc3[C@@H]2C[C@@H]1C[C@H]1NCCc2cc(OC)c(OC)cc21,,0.117 µM (active)
C#CCN(C)Cc1ccccc1,-10.2,
CC(C(O)c1ccc(O)cc1)N1CCC(Cc2ccccc2)CC1 (stereo not drawn),,4.65 µM (active)
CC1=C(CC(=O)O)c2cc(F)ccc2/C1=C\c1ccc(S(C)=O)cc1 (stereo not drawn),-9,
NC(=O)c1ncn([C@@H]2O[C@H](CO)[C@@H](O)[C@H]2O)n1,-18.8,
